Autofluor counter: counter-screen for toxin protease inhibitors: compound fluorescence | fluorescence intensity (no concentration beside the values) | actives 3.1% (n = 360,000) | compound autofluorescence counterscreen, microsphere flow cytometry; stronger effect = higher value; in the data active = fluorescence intensity above about 16000; inconclusive = no clear call, values can overlap the other calls
BoNT-F LC inh: inhibitors of Botulinum neurotoxin F light chain protease. actives 0.22% (n = 360,000). AID 588497. Multiplex microsphere protease cleavage assay, flow cytometry. inhibition, % at 10 µM; in the data active = inhibition above about 35%, passing the limit was not always enough; inconclusive = no clear call, values can overlap the other calls
BoNT A protease: inhibitors of Botulinum neurotoxin A light chain protease; multiplex microsphere protease substrate cleavage, flow cytometry; inhibition, % at 10 µM; actives 0.17% (n = 360,000)
Anthrax LF inh2: inhibitors of Bacillus anthracis lethal factor protease | P15917 | multiplex microsphere protease cleavage assay, LF | inhibition, % at 10 µM | actives 0.12% (n = 360,000)
Target sequence (P15917 whole entry, looked up): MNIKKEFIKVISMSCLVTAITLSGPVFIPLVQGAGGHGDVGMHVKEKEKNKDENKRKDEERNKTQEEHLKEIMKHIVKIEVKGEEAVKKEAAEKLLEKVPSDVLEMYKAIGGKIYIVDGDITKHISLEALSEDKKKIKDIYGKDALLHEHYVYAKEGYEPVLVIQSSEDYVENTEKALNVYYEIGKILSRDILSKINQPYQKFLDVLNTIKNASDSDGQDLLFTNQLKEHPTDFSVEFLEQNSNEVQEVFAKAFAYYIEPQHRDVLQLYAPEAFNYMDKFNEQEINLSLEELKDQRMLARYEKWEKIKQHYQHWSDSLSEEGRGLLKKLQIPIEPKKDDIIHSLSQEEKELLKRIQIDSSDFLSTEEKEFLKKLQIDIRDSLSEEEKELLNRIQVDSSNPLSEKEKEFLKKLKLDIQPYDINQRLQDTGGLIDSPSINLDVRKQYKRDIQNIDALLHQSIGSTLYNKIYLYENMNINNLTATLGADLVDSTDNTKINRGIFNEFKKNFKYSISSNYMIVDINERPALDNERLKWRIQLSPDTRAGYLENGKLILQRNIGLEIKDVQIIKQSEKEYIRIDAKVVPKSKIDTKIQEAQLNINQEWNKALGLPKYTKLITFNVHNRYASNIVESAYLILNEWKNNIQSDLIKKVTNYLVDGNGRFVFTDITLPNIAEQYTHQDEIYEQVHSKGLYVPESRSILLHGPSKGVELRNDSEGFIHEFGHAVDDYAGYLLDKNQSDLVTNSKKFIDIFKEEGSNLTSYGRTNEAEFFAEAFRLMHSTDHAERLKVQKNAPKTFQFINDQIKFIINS
MazEF act: activators of E. coli MazEF toxin-antitoxin RNase | FAM/BHQ RNA-DNA oligo cleavage fluorescence, 5 h | activation, % at 20 µM | actives 0.32% (n = 350,000) | AID 504720; in the data active = activation above about 50%
Each line names hits and unclear results; the compound was inactive in the other large screens. Shown are actives, neighbours in structure and some others; about 3.7% of the full set was active somewhere. Rule as the data show it, unless noted: active = inhibition above about 30%; inconclusive = no clear call, values can overlap the other calls; inactive = below that.

CCc1ccc(CCC(=O)Nc2sc(C)c(C)c2C(=O)OC)o1	Autofluor counter 21036
CCOc1ccc(N=C(NC#N)SCC)cc1	none
CCC(=O)N1c2ccccc2NC2=C(C(=O)CCC2)C1c1ccccc1 (centres undefined)	none
O=C(NCc1ccc2c(c1)OCO2)c1ccc(COc2cc(Cl)ccc2Cl)o1	Autofluor counter 18111
COc1cccc(N2CCN(C(=O)c3cccc(NC(=O)C4=C(C)OCCS4)c3)CC2)c1	none
O=C1CC(=O)Nc2cc(S(=O)(=O)Nc3cccc(C(F)(F)F)c3)ccc2N1	none
CCOC(=O)C1C(=O)NC(C(=O)OCC)(C(=O)OCC)C1C(C)CC (centres undefined)	none
O=C1COc2cc(O)ccc21	none
Cc1cc(C)n2nc(SCC(=O)Nc3ccccc3)nc2n1	none
COc1ccc(-c2nc(SC(C)C(=O)NC3CC3)n[nH]2)cc1 (centres undefined)	BoNT-F LC inh inconclusive, BoNT A protease inconclusive, Anthrax LF inh2 inconclusive
CCc1ccc(CN(C)CCc2ccccn2)cc1	Autofluor counter 16273, BoNT A protease inconclusive
O=C1C2=C(SCCS2)C(=O)N1c1ccccc1	Autofluor counter 19116
Cc1ccccc1-c1ccc(=O)n(CC(=O)Nc2ccc(N3CCOCC3)cc2)n1	Autofluor counter 20524, BoNT A protease inconclusive
CN(C)c1ccc(/C=C/C(=O)c2cccc(Br)c2)cc1	Autofluor counter 33462, BoNT-F LC inh 83.7, BoNT A protease 40.0, Anthrax LF inh2 34.7
CC(C)=CC(=O)NCc1c(Cl)cccc1-n1cccc1	Autofluor counter 24294
O=C(CCN1C(=O)c2ccccc2C1=O)Nc1ccc(S(=O)(=O)N2CCOCC2)cc1	Autofluor counter 22292
CCOC(=O)C1CCN(C(=O)COc2ccc(S(=O)(=O)N3CCOCC3)cc2C)CC1	none
O=C(CSc1nnc(CNc2ccc(F)cc2)o1)N1c2ccccc2Sc2ccccc21	Autofluor counter 20080
COc1ccccc1NC(=O)CSc1nc(N)c(C#N)cc1C#N	none
Cc1ccc(OCC(=O)NC2=NCCS2)cc1	none
Cc1cc(C)cc(C(=O)O/N=C(\N)c2ccc(Br)cc2)c1	Autofluor counter 20148
CCN(CC)c1ccc(NC(=O)c2ccc(Br)o2)c(C)c1	Autofluor counter 20876
O=C(CCn1c(=S)[nH]c2ccccc2c1=O)NCC1CCCO1 (centres undefined)	Autofluor counter 21058
CCCCCn1c(CN(C)Cc2ccccc2)nc2c1c(=O)n(C)c(=O)n2C	Autofluor counter 23164
CCCCOC(=O)CCCN1C(=O)/C(=C2\SC(=S)N(CCCC(=O)OCCCC)C2=O)SC1=S	BoNT A protease 65.3, Anthrax LF inh2 45.2
O=C(NC1CCCC1)C1CCN(C(=O)NCc2ccccc2)CC1	none
CCOCCCn1c(SCC(=O)NC2CCCCC2)nc2ccccc2c1=O	none
O=C(NC1CCCCC1)C(c1ccco1)N(C(=O)c1csnn1)c1cccc(F)c1 (centres undefined)	none
C[C@H](CO)N1C[C@H](C)[C@H](CN(C)C(=O)Nc2ccccc2F)OCc2cnnn2CCCC1=O	none
Cc1c(C(=O)N2CCCc3ccccc32)oc2ccc(S(=O)(=O)N3CCOCC3)cc12	Autofluor counter 16777
COc1ccc(NC(=S)NNC(=O)C(C)n2nc(C)c([N+](=O)[O-])c2C)cc1 (centres undefined)	none
CC(/C=N/NC(=O)c1ccncc1)=C\c1ccc(C(C)C)cc1	Autofluor counter 22320
Cc1cc(C(=O)N2CCN(c3cccc(Cl)c3)CC2)c(C)o1	BoNT-F LC inh inconclusive
COc1ccc(NC(=O)CS(=O)CC(=O)Nc2cccnc2)cc1 (centres undefined)	none
Fc1ccc(/C=N/NC2=Nc3cccc4cccc2c34)cc1	MazEF act 110.3
CCOc1nc(-c2ccc(OC)cc2)ccc1-c1noc(-c2ccncc2)n1	Autofluor counter 23147, BoNT A protease inconclusive
O=C(CCC(=O)Nc1ccc(F)cc1)N/N=C/c1cccnc1	none
Cc1ccc(C(=O)N2CCSCC2)cc1	Autofluor counter 20353
CC(C)c1ccc(C(O)c2nc3ccccc3n2C)cc1 (centres undefined)	BoNT-F LC inh inconclusive
CCOc1ccc2ccccc2c1C1NC(=O)N(C)C(C)=C1C(=O)OCCOC (centres undefined)	none
CCN(CC)c1ccc(/C=C/[N+](=O)[O-])cc1	BoNT A protease 66, Anthrax LF inh2 35
Cc1ccccc1OC(=O)C1C(c2ccccc2)C(C(=O)O)C1c1ccccc1 (centres undefined)	Autofluor counter 20251
O=c1[nH]c(O)c(/C=C2\C=Nc3ccc(Br)cc32)[nH]1	none
CN(Cc1nc(-c2cccnc2)no1)S(=O)(=O)c1ccccc1	none
COc1ccc(-n2cnc3cc(NCc4ccccn4)ccc32)cc1	Autofluor counter 18683
CCOC(=O)c1cnc(SC2CC(=O)N(c3ccc(C)cc3)C2=O)nc1N (centres undefined)	Autofluor counter 24081
Cc1cc2cc(CNC(=S)NC3CCCCC3)ccc2[nH]1	none
Cc1nc2ccccc2n1CC(=O)NCCN1CCCC1	none
CCC1(C)Cc2ccccc2-c2nc3n(c(=O)c21)CCCCC3 (centres undefined)	Autofluor counter 21213
O=C(CCCSc1nc2ccccc2[nH]1)Nc1nnc(-c2ccccc2)o1	Autofluor counter 22546, BoNT A protease inconclusive
O=C(c1cccs1)N(Cc1ccc(Cl)cc1)C1CCS(=O)(=O)C1 (centres undefined)	none
O=C1/C(=C/c2cccc([N+](=O)[O-])c2)CCc2ccccc21	none
COc1ccc(-n2c(NCCN(C)C)nc3sc4c(c3c2=O)CCCCC4)cc1	Autofluor counter 22405
Cc1ccc(S(=O)(=O)NC(=NCC(=O)O)c2ccc(F)cc2)cc1	Autofluor counter 25722
O=C(O)c1cccc(CSc2nnc(Cc3ccccc3)o2)c1	Autofluor counter 22785, BoNT A protease inconclusive
Cc1cccc(N(Cc2ccccc2)C(=O)CSC(C)C(=O)Nc2cc(C)on2)c1 (centres undefined)	Autofluor counter inconclusive, BoNT-F LC inh inconclusive
CCn1c(=O)n(CCc2ccccc2)c(=O)c2c3c(sc21)CCCC3	Autofluor counter 22638
CCc1nnc(NC(=O)CSc2nnc3nc(C)cc(C)n23)s1	none
Brc1ccc(-c2nnc(-c3cccnc3)o2)cc1	BoNT-F LC inh inconclusive
CC(=O)c1cc2c(cc1NS(=O)(=O)c1ccccc1)OCO2	Autofluor counter 20902
Cc1ccc(CNC(=O)[C@H]2O[C@@H](n3ccc(N)nc3=O)[C@H](O)[C@@H]2O)o1	none (no result: MazEF act)
O=C(c1ccoc1)N1CCCC(CO)(CCCc2ccccc2)C1 (centres undefined)	none
CCn1cc(C(=O)NCCCN2CCCC2)c(=O)c2cc(S(=O)(=O)N3CCc4ccccc4C3)ccc21	none
O=C(NC1CCCC1)C1(c2ccccc2)CCN(S(=O)(=O)c2ccccc2)CC1	Autofluor counter 24081, BoNT A protease inconclusive
CS(=O)(=O)N(Cc1ccc(Cl)cc1)c1ccc(C(=O)Nc2cccnc2)cc1	none
Cn1c(=O)[nH]c2c(cnn2C)c1=O	none
C[C@@H]1CN([C@H](C)CO)S(=O)(=O)c2ccc(Br)cc2O[C@H]1CN(C)C(=O)C1CCCCC1	none
CNC[C@H]1OCc2ccccc2-c2ccccc2C(=O)N([C@H](C)CO)C[C@H]1C	none
